# From PubChem BioAssay (Tox21)
# Results filed as inconclusive are left out. Where a call stands in place of a potency, no number is given. The source made the active and inactive calls. Calls come from the whole dose curve; as a rule, active = well fitted activation curve with a large enough effect in the signal ratio in the repeat runs (not every such curve was filed as active); inconclusive = weak or mixed curves; inactive = flat fitted curve, though single readings scatter; the % refers to the signal ratio.
# Assay: p53 small molecule agonists, cell-based qHTS assay (AID 1963582)
# Conditions: HCT-116 p53RE-bla reporter, beta-lactamase FRET ratio, 16 h; series mostly up to 66 µM
# Source text: National Center for Advancing Translational Sciences [NCATS]
# Division of Preclinical Innovation [DPI]
# U.S. Environmental Protection Agency [EPA]
# National Institutes of Environmental Health Sciences [NIEHS]
# National Toxicology Program [NTP]
# U.S. Food and Drug Administration [FDA]
# p53, a tumor suppressor protein, is activated following cellular insult, including DNA damage and other cellular stresses. The activation of p53 regulates cell fate by inducing DNA repair, cell cycle arrest, apoptosis, or cellular senescence. The activation of p53, therefore, is a good indicator of DNA damage and other cellular stresses. […] The activation of the reporter gene under culture conditions can be detected by fluorescence intensity. This cell line was used to screen the Tox21 10K compound library in a 1536-well plate format and to identify agonists that activate the p53 signaling pathway.
# Tox21 Assay Protocol Summary:
# The p53RE-bla cells were dispensed at 4,000 cells/5 ul/well in 1536-well black wall/clear bottom plates using a Multidrop dispenser. After the assay plates were incubated at a 37 C/5% CO2 incubator for 5 hours, 23 nL of compounds dissolved in DMSO, positive controls or DMSO only was transferred to the assay plate by a pin tool. The plates were incubated at 37 C for 16 hours. After 1 uL of LiveBLAzerTM B/G FRET substrate was added using a Flying Reagent Dispenser, the plates were incubated at room temperature for 2 hours, and fluorescence intensity was measured by an Envision plate reader.
row,SMILES,Potency
1,Nc1cccc(C(F)(F)F)c1,inactive
2,CC(=O)c1ccccn1,inactive
3,Cc1ccc(N)c(S(=O)(=O)O)c1,inactive
4,CCCCC/C=C\C/C=C\CCCCCCCC(=O)OC,inactive
5,CNC[C@H](O)[C@@H](O)[C@H](O)[C@H](O)CO,inactive
6,COc1ccc(O)cc1,inactive
7,NC(=O)NO,inactive
8,C=CC(C)CCCC(C)(C)O (stereo not given),inactive
9,O=C1CCC(N2C(=O)c3ccccc3C2=O)C(=O)N1 (stereo not given),inactive
10,O=[N+]([O-])c1cc(C(F)(F)F)ccc1Cl,inactive
11,CCOC(=O)c1ccc(O)cc1,inactive
12,CCc1cccc(O)c1,inactive
13,NC(N)=Nc1nc(CSCC/C(N)=N/S(N)(=O)=O)cs1,inactive
14,O=C(O)c1ccc(O)cc1,inactive
15,CC1=C(C)S(=O)(=O)CCS1(=O)=O,inactive
16,C=C(C)OC(C)=O,inactive
17,CCCCOCCOCCSC#N,inactive
18,CNNCc1ccc(C(=O)NC(C)C)cc1,inactive
19,CCCCCCCCCCCCCC(=O)O,inactive
20,c1cc(-c2ccncc2)ccn1,inactive

row,SMILES,Potency
1,NC(=O)NC1NC(=O)NC1=O (stereo not given),inactive
2,O=c1[nH]c(=O)n([C@H]2C[C@H](O)[C@@H](CO)O2)cc1Br,inactive
3,O=C1O[C@H](CO)[C@@H](O)[C@H](O)[C@H]1O,inactive
4,NNC(=O)c1ccncc1,inactive
5,OCCOCCN1CCN(C(c2ccccc2)c2ccc(Cl)cc2)CC1 (stereo not given),inactive
6,COCCOC(=O)c1ccccc1C(=O)OCCOC,inactive
7,COc1ccc(C(=O)c2ccccc2O)c(O)c1,inactive
8,C[C@]12C=CC(=O)C=C1CC[C@@H]1[C@@H]2C(=O)C[C@@]2(C)[C@H]1CC[C@]2(O)C(=O)CO,inactive
9,OC[C@]1(O)OC[C@@H](O)[C@H](O)[C@@H]1O,inactive
10,O=C1O[C@H]([C@@H](O)CO)C(O)=C1O,inactive
11,CCNc1cccc(C)c1,inactive
12,C=C(C)C(N)=O,inactive
13,Cc1ccc2c(c1)C(=O)OC2=O,inactive
14,COCC(C)N (stereo not given),inactive
15,Cc1ccccc1Cl,inactive
16,Cc1cc(C(C)(C)C)c(O)c(C(C)(C)C)c1,inactive
17,COc1ccc2[nH]cc(CCNC(C)=O)c2c1,inactive
18,O=C(O)c1ccccc1,inactive
19,CCCCCCO,inactive
20,Cc1ccc(S(=O)(=O)Oc2ccc(N=Nc3ccc(-c4ccc(N=Nc5c(O)ccc6cc(S(=O)(=O)O)cc(S(=O)(=O)O)c56)c(C)c4)cc3C)cc2)cc1,inactive
